Source: PubChem
Pin1 inh: blocks the human prolyl isomerase Pin1 | Potency, µM (series often up to 115 µM), most hits filed as inhibitors | Q13526 | 0.009% of 390,000 active | Pin1 FP peptide displacement, HiFluor488, 10 min; active means well fitted inhibition curve with a large enough effect in the polarisation, with a control signal flat, not every such curve was filed as active; inconclusive means small, poorly fitted or top-dose-only effect, or effect the other way, or a change in a side signal; inactive means no such curve, though single readings can be large or run the other way; the % refers to the polarisation
USP2a block: USP2a (human) protease inhibition | O75604 | USP2 core, Ub-CHOP2 coupled fluorogenic reporter, 485/531 | Potency, µM (doses to about 38.3 µM), actives largely listed as inhibitors | 0.01% of 330,000 active
Target sequence (O75604 whole entry, looked up): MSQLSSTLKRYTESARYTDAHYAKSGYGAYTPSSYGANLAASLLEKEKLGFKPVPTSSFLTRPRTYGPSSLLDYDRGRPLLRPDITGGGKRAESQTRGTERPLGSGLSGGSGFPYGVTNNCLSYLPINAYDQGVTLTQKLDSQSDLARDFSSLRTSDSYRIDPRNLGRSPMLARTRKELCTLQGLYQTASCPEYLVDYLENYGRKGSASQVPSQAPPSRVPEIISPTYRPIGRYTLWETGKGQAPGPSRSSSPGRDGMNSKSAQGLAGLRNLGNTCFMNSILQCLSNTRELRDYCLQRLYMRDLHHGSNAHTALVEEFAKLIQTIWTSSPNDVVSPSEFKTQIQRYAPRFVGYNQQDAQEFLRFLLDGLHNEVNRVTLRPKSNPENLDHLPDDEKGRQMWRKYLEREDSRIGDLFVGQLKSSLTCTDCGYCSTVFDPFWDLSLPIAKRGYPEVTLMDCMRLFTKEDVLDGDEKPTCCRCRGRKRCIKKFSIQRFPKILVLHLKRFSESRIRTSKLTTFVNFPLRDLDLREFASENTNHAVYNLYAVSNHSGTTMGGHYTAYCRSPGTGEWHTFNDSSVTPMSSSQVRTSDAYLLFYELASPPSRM
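USP2 core (10nM final) preincubated 30min RT with compound in 20mM Tris-HCl pH 8.0, 2mM CaCl2, 2mM beta-mercaptoethanol, 0.05% CHAPS; 25nM Ub-CHOP2 plus 25nM reporter substrate added, fluorescence (Ex485/Em531) read after 60min.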
a7 integrin act: activates integrin-mediated alleviation for muscular dystrophy | alpha7betagal myoblasts, beta-gal FDG fluorescence, 48 h | Potency, µM (doses to about 38.3 µM), most hits filed as activators | 0.064% of 350,000 active; further: nearly all actives have a fitted effect of over 60% in size
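alpha7betagal+/- myoblasts (passage 13, 250/well) treated 48 h at 37C with compounds at 1:260 dilution of DMSO stock. Lysed, then beta-galactosidase activity read as FDG fluorescence (ex 480/em 540) after 30 min, with pre-read for autofluorescence.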
IL2 activator: activates IL-2 in a cell-based reporter assay; IL-2 activation reporter assay, cell-based qHTS; stimulated with anti-CD3/CD4/CD28 beads; in transgenic mouse T cells; activation, % (series mostly up to about 46 µM); 0.065% of 360,000 active; AID 652025; in the data active means activation above about 50%; inconclusive means mostly about 30% to 49%
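Screening format: compound pinned onto unstimulated transgenic mouse T cells, 60 min incubation, then anti-CD3/anti-CD4/anti-CD28 bead stimulation for 18 hours at 37 degrees C, followed by EGFP and DsRed detection.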
PKM2 activator: PKM2 (human) enzyme activation; P14618; 0.34% of 260,000 active; Potency, µM (titrated, usually from 57.5 µM), usual class: activators; AID 1631; purified PKM2, Kinase-Glo ATP luminescence, activation; response scale: 0% is enzyme alone, no compound; further: nearly all actives have a fitted effect of over 55% in size
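hPK-M2, >95% pure; 0.1 mM ADP / 0.5 mM PEP final; imidazole pH7.2 buffer w/ 7 mM MgCl2, 50 mM KCl; 1 h RT; Kinase-Glo lum. Intermediate enzyme activity for dual inhibitor/activator qHTS.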
ClpP mod: qHTS Assay for Activators of ClpP. AID 651965, 2013. 1.9% of 340,000 active. purified B. subtilis ClpP, FRET peptide cleavage, 20 min. ATP-dependent Clp protease proteolytic subunit (Bacillus subtilis (strain 168)), P80244. Potency, µM (highest dose often 57.5 µM); active means well fitted falling curve with a large enough effect; inconclusive means small, poorly fitted or top-dose-only effect; inactive means no such curve, though single readings can be large or run the other way; further: the source files actives as falling curves though it sought activators and does not explain the sign; nearly all actives have a fitted effect of over 65% in size
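Purified B. subtilis ClpP, 10 microg/mL final in Tris/HCl pH8 with KCl, BSA, glycerol and Tween-20, cleaved an Abz/nitrotyrosine-quenched decapeptide. Fluorescence (ex 320, em 430) was read at 0 and 20 min at room temperature. Delta was normalized to 5.8 microM ADEP and DMSO/no-enzyme controls.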
Numbers stand for hits; [ ] = dose if it differs, or a comment. Most compounds without a hit are left out; they make up all but 1.9% or so of the library. Unless noted, the call rests on the fitted dose curve; in most records, active means well fitted curve in the direction sought with a large enough effect; inconclusive means small, poorly fitted or top-dose-only effect, or another doubt; inactive means no such curve, though single readings can be large; an effect the other way counts as inactive or inconclusive.

What do the screens show for `CCOC(=O)N1CCN(c2ccc(S(=O)(=O)N3CCOCC3)cn2)CC1`?
Pin1 inh: inactive; USP2a block: inactive; a7 integrin act: inactive; IL2 activator: inactive; ClpP mod: 28µM

Results for c1ccc2c(c1)c1c(c3ccccc32)CN2CCCC2C1 (stereo unspecified) ?
Pin1 inh: inactive; a7 integrin act: inactive; IL2 activator: inactive; ClpP mod: 20µM

What do the screens show for `Cc1cc(C)c2c(c1)-c1cc(C)nn1C(c1ccc3c(c1)OCO3)N2` (stereo unspecified)?
Pin1 inh: inactive; USP2a block: inactive; a7 integrin act: inactive; IL2 activator: inactive; PKM2 activator: inactive; ClpP mod: 31.6µM

What do the screens show for `COc1cccc(Oc2ccc(N)cn2)c1`?
Pin1 inh: inactive; USP2a block: inactive; a7 integrin act: inactive; IL2 activator: inactive; PKM2 activator: inactive; ClpP mod: 25µM

What do the screens show for `CC(=O)Nc1sc(N/N=C\c2ccc(O)cc2)nc1-c1cccs1`?
Pin1 inh: inactive; USP2a block: inactive; a7 integrin act: inactive; IL2 activator: inactive; PKM2 activator: 22µM; ClpP mod: inactive

What do the screens show for `COC1CCCCC1NS(=O)(=O)c1ccccc1` (stereo unspecified)?
Pin1 inh: inactive; USP2a block: inactive; a7 integrin act: inactive; IL2 activator: inactive; PKM2 activator: inactive; ClpP mod: 28µM

Results for C=C1C=C(C(F)F)n2ncc(C(=O)NCc3ccccc3)c2N1 ?
ClpP mod: inactive

Results for O=C1C(c2[nH]c3ccc(S(=O)(=O)O)cc3c2O)=Nc2ccc(S(=O)(=O)O)cc21 ?
ClpP mod: inactive

How did Nc1[nH]c(=S)[nH]c(=O)c1N=O do in these assays?
ClpP mod: inactive

What do the screens show for `Cc1ccc(-n2ncc3c(SCc4cccc(C)c4)ncnc32)cc1`?
Pin1 inh: inactive; USP2a block: inactive; a7 integrin act: inactive; IL2 activator: inactive; PKM2 activator: inactive; ClpP mod: 28µM

What do the screens show for `C=CC1=C2C=C(C3CC3)N(Cc3ccco3)C=C2C(=O)C(C)(OC(=O)c2ccco2)C1=O` (stereo unspecified)?
PKM2 activator: inactive[11.5 µM]

What do the screens show for `O=C(c1cc(-c2cccs2)nc2ccccc12)N1CCN(c2ccccc2)CC1`?
Pin1 inh: inactive; USP2a block: inactive; a7 integrin act: inactive; IL2 activator: inactive; PKM2 activator: inactive

Results for CC(C)N(CC#CC(O)(c1ccccc1)c1ccccc1)CCO ?
Pin1 inh: inactive; USP2a block: inactive; a7 integrin act: inactive; IL2 activator: inactive; PKM2 activator: inactive; ClpP mod: inactive

What do the screens show for `O=C(Cc1ccccc1)Nc1cccc(-c2nnc(-c3ccco3)o2)c1`?
Pin1 inh: inactive; USP2a block: inactive; a7 integrin act: inactive; IL2 activator: inactive; PKM2 activator: inactive; ClpP mod: 25µM

What do the screens show for `CCOC(=O)Cc1c(C)c2c(O)cc(O)cc2oc1=O`?
Pin1 inh: inactive; USP2a block: inactive; a7 integrin act: inactive[7.66 µM]; IL2 activator: inactive; PKM2 activator: inactive; ClpP mod: 25.1µM

Results for C=CCN(C)CCCCCCOc1ccc(C(=O)c2ccc(Br)cc2)c(F)c1 ?
ClpP mod: inactive

How did CC(C)CC(CSc1ccc(Br)cc1)N1CCN(C)CCC1=O (stereo unspecified) do in these assays?
Pin1 inh: inactive

How did Clc1ccc(-c2cn3cccnc3n2)cc1 do in these assays?
Pin1 inh: inactive; USP2a block: inactive; a7 integrin act: inactive; IL2 activator: inactive; PKM2 activator: inactive; ClpP mod: inactive

What do the screens show for `Cc1ccc(CNC(=O)Cn2c(-c3cccs3)cc3cc(Cl)ccc32)cc1`?
Pin1 inh: inactive; ClpP mod: inconclusive

How did COc1cc2nc(N3CCN(C)CC3)nc(NC(C)C)c2cc1OC do in these assays?
ClpP mod: inactive

How did Cc1ccc(NC(=O)c2cc3c(s2)CCCC3)cc1S(=O)(=O)Nc1ccccc1Cl do in these assays?
Pin1 inh: inactive; USP2a block: inactive; a7 integrin act: inactive; IL2 activator: inactive; PKM2 activator: inactive; ClpP mod: 25µM

Results for O=C(O)c1cc2c(ccc3ccccc32)o1 ?
Pin1 inh: inconclusive; USP2a block: inactive; a7 integrin act: inactive; IL2 activator: inactive; PKM2 activator: inactive; ClpP mod: 28.2µM

What do the screens show for `CCNC(=S)N(CCc1cccc(C)c1)Cc1cc2cc(OC)c(OC)cc2[nH]c1=O`?
Pin1 inh: inactive; USP2a block: inactive; a7 integrin act: inactive; IL2 activator: inactive; PKM2 activator: inactive; ClpP mod: 18µM

How did Cc1ccn2c(NCc3ccco3)c(-c3ccccc3)nc2c1 do in these assays?
Pin1 inh: inactive; ClpP mod: inactive

How did CCCCn1c(NC(=O)CC)c(C#N)c2nc3ccccc3nc21 do in these assays?
Pin1 inh: inactive; USP2a block: inactive; a7 integrin act: inactive; IL2 activator: inactive; PKM2 activator: inactive; ClpP mod: 15.8µM

What do the screens show for `O=C(c1cccs1)N(Cc1ccco1)c1ccc(O)cc1`?
Pin1 inh: inactive; ClpP mod: inactive

Results for Cc1ccc2nc(SCC(=O)c3cc(C)n(C)c3C)[nH]c2c1 ?
Pin1 inh: inactive; USP2a block: inactive; a7 integrin act: inactive; IL2 activator: inactive; PKM2 activator: inactive; ClpP mod: inactive

How did Cc1cc(N)ccc1-n1c(C)ccc1C do in these assays?
Pin1 inh: inactive; USP2a block: inactive; a7 integrin act: inactive; IL2 activator: inactive; PKM2 activator: inactive; ClpP mod: 32µM

Results for C=CCn1c(N)c(C(=O)NCc2ccco2)sc1=S ?
Pin1 inh: inactive; USP2a block: inactive; a7 integrin act: inactive; IL2 activator: inactive; PKM2 activator: 8.9µM; ClpP mod: inactive

What do the screens show for `N#Cc1c(-c2ccc(Cl)cc2)ccn2nc(CCC(=O)O)nc12`?
Pin1 inh: inactive; a7 integrin act: inactive; IL2 activator: inactive; PKM2 activator: inactive; ClpP mod: 25µM

How did Cc1cc(C)n2nc(C(=O)NCc3ccccc3)nc2n1 do in these assays?
Pin1 inh: inactive; USP2a block: inactive; a7 integrin act: inactive; IL2 activator: inactive; PKM2 activator: inactive; ClpP mod: inactive
